From PubChem BioAssay (NCATS)

test: qHTS profiling of the MIPE4 collection as inhibitors of Plasmodium falciparum (DD2) proliferation (Rep 2) (AID 743346); conditions: P. falciparum Dd2 in erythrocytes, SYBR Green DNA, 72 h; at 28.5 µM unless noted
Excerpt: Plasmodium falciparum is a virulent malarial parasite that kills 1-2 million people worldwide each year. Transmitted by mosquitoes, the sporozoite form of the parasite enters the blood stream to infect hepatocytes, where they become merozoites that infect red blood cells (erythrocytes). Within erythrocytes, merozoites begin a […] cycle of growth and division, after which the parasite is released to infect new red blood cells. Gametocytes, which form within erythrocytes as well, circulate in the bloodstream and are ingested by the mosquito, thereby completing the life cycle. To profile malarial isolates for differential chemical responses and to identify inhibitors of malarial growth, an assay that measures P. falciparum growth and replication within erythrocytes was employed. This assay uses a DNA binding fluorescent dye (SYBR Green) to detect parasite DNA following cell lysis. Because mature erythrocytes lack DNA, only Plasmodium-derived DNA is detected.
The SYBR Green viability assay was adapted from a method described previously (Plouffe et al., 2008). For screening 3 ul culture medium was dispensed into 1536 well black clear bottom plates (Aurora Biotechnologies) using a Multidrop Combi (Thermo Fisher Scientific Inc.), 23 nL compounds in DMSO were added by a pin tool (Kalypsys), and 5 ul of erythrocytes infected with P. falciparum (0.3% parasitemia, 2.5% hematocrit final concentration) were added. The plates were incubated at 37 C in a humidified incubator in 5% CO2 for 72 h, and 2 ul lysis buffer (20 mM Tris HCl, 10 mM EDTA, 0.16% saponin, 1.6% triton X, 10X SYBR Green I supplied as 10,000X […] by Invitrogen) was added to each well. The plates were mixed for 25 sec with gentle shaking and incubated overnight at room temperature in the dark. The following morning, fluorescence intensity at 485(14) nm excitation and 535(25) nm emission wavelengths was measured on an EnVision (Perkin Elmer) plate reader. Plate reads were normalized relative to the control inhibitor (0.29 uM artemisinin) and vehicle (DMSO) wells present on each plate and then corrected by an algorithm using vehicle-only control plates at the beginning and end of the compound plate stack.

SMILES	parasite growth, % of control (lower = inhibition) [%]
Cc1cc2c(C(C)C)c(O)c(O)c(C=O)c2c(O)c1-c1c(C)cc2c(C(C)C)c(O)c(O)c(C=O)c2c1O	19.3
CCC(C)N(C)C(=O)c1cc2ccccc2c(-c2ccccc2Cl)n1 (stereo not given)	53.7
O=C(O)[C@@H](c1ccc(OCc2ccc3ccccc3n2)cc1)C1CCCC1	130
CC(C)(N)C(=O)N[C@H](COCc1ccccc1)C(=O)N1CCC2(CC1)CN(S(C)(=O)=O)c1ccccc12	7.19
Cc1cccc(-c2[nH]c(C(C)(C)C)nc2-c2ccc3nccnc3c2)n1	34.2
COCC(=O)NCC=Cc1ccc2ncnc(Nc3ccc(Oc4ccc(C)nc4)c(C)c3)c2c1	29.4
Cc1c(CCOc2ccc(C(=O)O)cc2)c2cc(Cl)ccc2n1C(c1ccccc1)c1ccccc1	41.9
COc1ccc(-c2ccc3c(N4CCOC[C@H]4C)nc(N4CCOC[C@H]4C)nc3n2)cc1CO	13.1
COc1ccc2c3n(c(=NC(=O)c4cccnc4)nc2c1OC)CCN3	7.17
Cn1cnc([N+](=O)[O-])c1Sc1ncnc2nc[nH]c12	33.8
NCCCC(N)(C(=O)O)C(F)F (stereo not given)	157
N=c1nc(N2CCCCC2)cc(N)n1O	7.66
OC(CN1CCC(Cc2ccc(F)cc2)CC1)c1ccc(Cl)cc1 (stereo not given)	19.9
CCN(c1ccccc1)c1cc(NC)[n+](C)c(C)n1	58.7
COc1cc(F)c(F)c(Nc2ccc(I)cc2F)c1NS(=O)(=O)C1(C[C@H](O)CO)CC1	26.7
C[C@@H]1CN(Cc2ccc(F)cc2)[C@@H](C)CN1C(=O)c1cc2c(C(=O)C(=O)N(C)C)cn(C)c2cc1Cl	48.6
Cc1ccc(N(CC2=NCCN2)c2cccc(O)c2)cc1	57
O=C(Nc1cccnc1)N1CCC(Cc2cccc(Oc3ccc(C(F)(F)F)cn3)c2)CC1	21
O=C(O)COCCN1CCN(C(c2ccccc2)c2ccc(Cl)cc2)CC1 (stereo not given)	72.8
Cn1cc(-c2ccc3nnc(C(F)(F)c4ccc5ncccc5c4)n3n2)cn1	41.1

SMILES	parasite growth, % of control (lower = inhibition) [%]
CS(=O)(=O)Oc1ccc2c(NC(N)=O)c(C(=O)c3ccc(Cl)cc3Cl)oc2c1	33.3
Cc1ccccc1C(OCCN(C)C)c1ccccc1 (stereo not given)	40.2
CCc1ccc(CCOc2ccc(CC3SC(=O)NC3=O)cc2)nc1 (stereo not given)	79.4
CCCCNc1cc(C(=O)O)cc(S(N)(=O)=O)c1Oc1ccccc1	102
COc1cc2nccc(Oc3ccc(NC(=O)NC4CC4)c(Cl)c3)c2cc1C(N)=O	30.6
COc1nc(-c2ccc3c(c2)OCO3)n(-c2ccc(NC(=O)CSc3ccccc3)cc2)n1	61.9
O=C(Nc1ccc(F)c(C(F)(F)F)c1)Nc1nnc(-c2ccncc2)s1	25.2
O=c1n(CCCN2CCN(c3cccc(Cl)c3)CC2)nc2ccccn12	72.8
NC(=O)c1ccc(-c2nc(-c3ccc4c(c3)OCO4)c(-c3ccccn3)[nH]2)cc1	32.2
O=c1ncn2nc(Sc3ccc(F)cc3F)ccc2c1-c1c(Cl)cccc1Cl	18.7
CC(c1cc2ccccc2s1)N(O)C(N)=O (stereo not given)	140
O=C1CCC(N2C(=O)c3ccccc3C2=O)C(=O)N1 (stereo not given)	142
N#Cc1ccc(C(c2ccc(C#N)cc2)n2cncn2)cc1	123
Clc1ccc(Nc2nnc(Cc3ccncc3)c3ccccc23)cc1	63.4
Cc1ccc(NC(=O)c2cccc(C(C)(C)C#N)c2)cc1Nc1ccc2ncn(C)c(=O)c2c1	51
CCC(=O)N[C@H]1CC[C@H](C(=O)N(C)c2ccc(-c3nc4ccccc4o3)cc2)C1	41.7
CNC(=O)c1ccc(C)c(-n2c(C)cc(OCc3ccc(F)cc3F)c(Br)c2=O)c1	50.9
N#CC[C@H](C1CCCC1)n1cc(-c2ncnc3[nH]ccc23)cn1	55.7
CS(=O)(=O)c1ccc(C(=O)Nc2ccc(Cl)c(-c3ccccn3)c2)c(Cl)c1	97
OC(CCN1CCCCC1)(c1ccccc1)C1CC2C=CC1C2 (stereo not given)	44.2
